Abeta rescue – qHTS for compounds that reverse cellular toxicity of Amyloid beta (A-beta) peptide in yeast: Primary Screen; yeast expressing A-beta42, growth rescue, OD600, 48 h; response scale: 0% DMSO, 100% iron-clioquinol control; Potency, µM (doses to about 46.1 µM), usual class: activators; 410,000 tested, 0.063% active; further: nearly all actives have a fitted effect of over 55% in size
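Yeast A-beta toxicity model in growth medium with pinned compounds, 48 h at 30 C; growth read as absorbance at 600 nm. Normalized to FeCl3/clioquinol equimolar mix (positive) and DMSO (negative).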
FUS suppressor – qHTS for Suppressors of FUS Proteinopathy: Primary screen using FUS-linked yeast assay | AID 1347120, 2019 | Potency, µM (titrated, usually from 76.6 µM), usual class: activators | 390,000 tested, 0.24% active | S. cerevisiae FUS-expressing, growth rescue, OD600, 24 h;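 further: plate controls were DMSO vehicle for no effect and reference control for full effect; nearly all actives have a fitted effect of over 55% in size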
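Restored growth of FUS-toxic S. cerevisiae, read as 600 nm absorbance after 24 h at 30C in galactose medium (starting OD 0.005). Controls CP55940 and DMSO.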
TDP43 rescue – qHTS of TDP-43 Inhibitors; TDP-43 expressing yeast growth rescue, BacTiter-Glo, 24 h; Potency, µM (doses to about 46.1 µM), without a hit: at the top dose growth rescue (activation), actives largely listed as activators; 410,000 tested, 1.8% active; further: % of control where 0% means no effect; nearly all actives have a fitted effect of over 50% in size
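Cell-based yeast growth screen: TDP-43 expression induced in galactose, inoculum OD600=0.02 after raffinose pregrowth to mid-log. Read-out BacTiter-Glo luminescence at 24 hr, 30 deg C; inhibition of toxicity seen as signal increase.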
Mito fusion yeast – qHTS Assay for Small Molecule Inhibitors of Mitochondrial Division or Activators of Mitochondrial Fusion; S. cerevisiae fusion-defective mutant growth rescue, CellTiterGlo 48 h; Potency, µM (top dose mostly 46.1 µM), inactives show top-dose growth rescue (activation), usual class: activators; 320,000 tested, 0.23% active; further: % of control where 0% means no effect; nearly all actives have a fitted effect of over 45% in size
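Yeast fusion mutant, YPEG (non-fermentable carbon), compound, 48 h at 37C non-permissive; CellTiterGlo added, 10 min RT, luminescence read. Rescued growth = division inhibition.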
aSyn rescue – qHTS of alpha-syn Inhibitors; Potency, µM (doses to about 46.1 µM), without a hit: at the highest dose growth rescue (activation), most hits filed as activators; 370,000 tested, 0.14% active; Yeast expressing alpha-synuclein, growth rescue, BacTiter-Glo, 24 h; further: % of control where 0% means no effect; nearly all actives have a fitted effect of over 65% in size
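Galactose-induced alpha-syn yeast (OD600=0.02, raffinose-pregrown) + pinned cpd, 24 hr, 30 deg C; growth by BacTiter-Glo luminescence. Growth restoration scores as activation.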
An asterisk follows results filed as active. In the library only some 2.2% were active in any assay of this set; here they are far more common. The call rests on the fitted dose curve; in most records, active means well fitted curve in the direction sought with a large enough effect; inconclusive means small, poorly fitted or top-dose-only effect, or another doubt; inactive means no such curve, though single readings can be large; an effect the other way counts as inactive or inconclusive. Potency means the concentration at half of the fitted maximal effect.

For C#CCOc1c(Br)cc(/C=C2/C(=O)ON=C2C)cc1OCC the results were Abeta rescue inconclusive, FUS suppressor inactive, TDP43 rescue 15.8µM*, Mito fusion yeast 12.2% and aSyn rescue 3.5%.
For CCOc1nc(S(=O)(=O)c2ccc(C)cc2)c(Cl)s1 the results were Abeta rescue inactive, FUS suppressor inactive, TDP43 rescue 2.6%, Mito fusion yeast 0.8% and aSyn rescue 1.2%.
For CC(=O)c1ccc(NC(=O)c2nc(-c3ccccc3)n(-c3ccccc3Cl)n2)cc1 the results were Abeta rescue inactive, FUS suppressor inconclusive and TDP43 rescue 14.1µM*.
Screening COc1cc2c(cc1OC)C(COc1cc(C)cc(C)c1)N(C(=O)C(C)(C)C)CC2 (stereo unspecified) returned Abeta rescue inactive and FUS suppressor inconclusive.
For Cc1cc(N2CCN(c3ccccc3)CC2)n2cnnc2n1 the results were Abeta rescue inactive, FUS suppressor inactive and TDP43 rescue 8.3%.
Screening C#CCn1c(S(=O)(=O)Cc2ccc(OC)cc2)nc(-c2ccccc2)c1-c1ccccc1 returned Abeta rescue inactive, FUS suppressor 25.1µM*, TDP43 rescue -22.7%, Mito fusion yeast 0.1% and aSyn rescue -9.8%.
`CC(=O)O[C@H]1CC[C@@]2(C)C(CCC3C2CC[C@]2(C)OC(=O)CCC32)C1` (stereo partly specified) gave Abeta rescue inactive, FUS suppressor inactive, TDP43 rescue 35.5µM*, Mito fusion yeast 10.2% and aSyn rescue 19.2%.
Screening COc1ccccc1/C=C1/C(=O)ON=C1C returned Abeta rescue inactive, FUS suppressor inactive, TDP43 rescue 14.1µM*, Mito fusion yeast -4.3% and aSyn rescue -9.2%.
Screening Cc1cccc(N2CCn3c2nc2c3c(=O)n(C/C=C/c3ccccc3)c(=O)n2C)c1 returned Abeta rescue inactive, FUS suppressor inactive and TDP43 rescue 17.1%.
Screening C/C(=C\C(=S)Nc1ccccc1)Nc1cccc2ccccc12 returned Abeta rescue inactive, TDP43 rescue 11.2µM*, Mito fusion yeast 9.1% and aSyn rescue -0.2%.
For CS(=O)(=O)N1CCN(c2nc(-c3cccs3)nc3ccccc23)CC1 the results were aSyn rescue 0.9%.
`CCNc1nc(N)c(C(=O)c2ccc(Cl)s2)s1` gave Abeta rescue inactive, FUS suppressor inactive, TDP43 rescue 12.6µM*, Mito fusion yeast 1.5% and aSyn rescue 8.8%.
For COc1ccc(CN2C(=O)c3ccccc3C2c2nnnn2Cc2ccccc2)cc1 (stereo unspecified) the results were Abeta rescue inactive, FUS suppressor inactive, TDP43 rescue inconclusive and aSyn rescue 5.9%.
For Cn1ccsc1=NC(=O)c1ccc(Cl)cc1 the results were Abeta rescue inactive, FUS suppressor inactive, TDP43 rescue 11.2µM*, Mito fusion yeast 5.4% and aSyn rescue -6.0%.
Screening O=C1CCCc2[nH]c(=O)c(C(=O)NCc3ccccc3)cc21 returned aSyn rescue -1.1%.
Screening O=C(NCCC1=CCCCC1)NC12CC3CC(CC(C3)C1)C2 returned Abeta rescue inactive, FUS suppressor inactive, TDP43 rescue 15.8µM*, Mito fusion yeast 8.5% and aSyn rescue -11.7%.
Screening Cc1cc(C)c(NC(=O)Cn2c(=O)n(CCC(=O)NCc3ccccc3Cl)c(=O)c3sccc32)c(C)c1 returned Abeta rescue inactive, FUS suppressor inactive and TDP43 rescue 0.0%.
`CCCC(c1nnnn1C1CCCC1)N1CCN(c2ccccc2F)CC1` (stereo unspecified) gave Abeta rescue inactive, FUS suppressor inactive, TDP43 rescue -31.5%, Mito fusion yeast 8.91µM* and aSyn rescue -12.7%.
`S=C(NCc1ccc(Cl)cc1)Nc1ccccc1` gave Abeta rescue 12.6µM*, FUS suppressor inactive, TDP43 rescue inconclusive, Mito fusion yeast -5.2% and aSyn rescue 8.8%.
`CCCNC(=O)c1nnsc1S(=O)(=O)c1ccc(Cl)cc1` gave Abeta rescue inactive, FUS suppressor inactive, TDP43 rescue 1.58µM*, Mito fusion yeast -5.0% and aSyn rescue -67.6%.
Screening CNc1cc(C)c(C#N)c2nc3ccccc3n12 returned Abeta rescue inactive, FUS suppressor inactive, TDP43 rescue inconclusive, Mito fusion yeast 1.5% and aSyn rescue -1.5%.
Screening COc1cc(C2NC(=O)c3ccccc3O2)cc(OC)c1OC (stereo unspecified) returned Abeta rescue inactive, FUS suppressor inactive, TDP43 rescue 8.4%, Mito fusion yeast -0.1% and aSyn rescue -15.7%.
`O=C(COc1ccccc1)Nc1ccccc1C(=O)OCc1cc(=O)n2nc(C3CC3)sc2n1` gave Abeta rescue inactive, FUS suppressor inactive and TDP43 rescue 20.7%.
CN(C)c1cccc(/C=C2\CC3(OC(=O)c4cccc(F)c4)CCCN2C3)c1 (stereo unspecified) was read as FUS suppressor inactive.
`O=C(O)c1ccc(/C=C2\COc3ccccc3C2=O)cc1` gave Abeta rescue inactive, FUS suppressor inactive, TDP43 rescue 11.2µM*, Mito fusion yeast -19.0% and aSyn rescue inconclusive.
For CCOc1cc(N(CC)CC)ccc1/C=C(/C#N)c1nc2ccccc2[nH]1 the results were Abeta rescue inactive, FUS suppressor inconclusive, TDP43 rescue 7.08µM*, Mito fusion yeast 16.4% and aSyn rescue -22.1%.
`Cc1ccc(C)c(NC(=O)C(Cc2ccccc2)N2Cc3ccccc3C2=O)c1` (stereo unspecified) gave Abeta rescue inactive, FUS suppressor inactive and TDP43 rescue -8.7%.
For CCc1c(C)nc2nncn2c1NCc1ccc(OC)cc1 the results were Abeta rescue inactive, FUS suppressor inactive and TDP43 rescue 27.2%.
For O=C1CC(N2CCN(c3ccc(Cl)cc3)CC2)C(=O)N1c1ccc(F)cc1 (stereo unspecified) the results were Abeta rescue inconclusive, FUS suppressor inactive, TDP43 rescue 0.0%, Mito fusion yeast -5.0% and aSyn rescue 9.4%.
`Cc1cc(N/N=C/c2cccc(Cl)c2)nc(-n2nc(C)cc2C)n1` gave Abeta rescue inactive, FUS suppressor inactive, TDP43 rescue 14.1µM*, Mito fusion yeast 5.8% and aSyn rescue 12.0%.
CCc1nc2ccc(C(=O)Nc3cccc(NS(C)(=O)=O)c3)cn2c1N(C)CCCc1ccccc1 was read as Abeta rescue inactive, FUS suppressor inactive, TDP43 rescue 0.0% and aSyn rescue -0.9%.
For CCOc1cc(/C=C2\COc3ccccc3C2=O)cc(Br)c1OCC(=O)N(C)C the results were Abeta rescue inactive, FUS suppressor inconclusive, TDP43 rescue 22.4µM*, Mito fusion yeast -56.5% and aSyn rescue inconclusive.
